CR mimetic SO: reduction of superoxide in aged yeast, primary screen, HTS. S. cerevisiae aged cells, superoxide DHE fluorescence; stronger effect = lower value. 0.18% of 330,000 active. superoxide response (% of plate mean), % at 10 µM;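 active means superoxide response under a set limit, about three screen SD below normal, cut at about 65% in these data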;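 further: yeast aged for seven days with compound at 30 °C before DHE staining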
A3G deaminase: APOBEC3G DNA deaminase inhibitors, primary screen, biochemical, fluorescence, single-stranded DNA substrate, uHTS. 0.28% of 330,000 active. AID 493012, 2011. DNA dC->dU-editing enzyme APOBEC-3G (Homo sapiens), Q9HC16. inhibition, % at 20 µM. recombinant A3G, ssDNA deamination FAM/TAMRA fluorescence;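 active means inhibition of at least 40% at 20 µM, with no more than 30% in the related APOBEC3A deaminase screen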
Target sequence (Q9HC16 whole entry, looked up): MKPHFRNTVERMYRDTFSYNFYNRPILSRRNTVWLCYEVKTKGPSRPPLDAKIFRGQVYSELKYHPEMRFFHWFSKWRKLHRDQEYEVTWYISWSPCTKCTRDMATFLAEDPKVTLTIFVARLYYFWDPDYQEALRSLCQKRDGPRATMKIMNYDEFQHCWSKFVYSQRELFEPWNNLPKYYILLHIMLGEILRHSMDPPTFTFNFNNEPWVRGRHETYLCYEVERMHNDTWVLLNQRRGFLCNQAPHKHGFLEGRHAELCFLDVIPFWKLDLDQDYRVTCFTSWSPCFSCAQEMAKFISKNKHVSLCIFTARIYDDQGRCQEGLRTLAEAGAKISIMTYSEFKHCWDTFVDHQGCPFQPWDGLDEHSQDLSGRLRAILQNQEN
NRP1-CendR mod: modulators of CendR peptide binding to NRP-1, primary screen, biochemical, fluorescence polarization, uHTS; inhibition, % at 25 µM; Neuropilin-1 (Homo sapiens), O14786; AID 602438, 2012; 0.85% of 360,000 active; FAM-RPARPAR peptide binding to NRP-1;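 active means inhibition or corrected inhibition above about 18%, plus a signal ratio from 0.5 to 1.5, limit read from the data, passing the limit was not always enough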
PfM18AAP inh: PfM18AAP inhibitors, malaria aminopeptidase, primary screen, biochemical, QFRET, recombinant enzyme. 1.2% of 290,000 active. H-Glu-NHMec fluorogenic cleavage. inhibition, % at 7.35 µM. AID 1822, 2009. M18 aspartyl aminopeptidase (Plasmodium falciparum 3D7);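 active means inhibition above the campaign mean inhibition over all tested compounds plus 3 SD, cut at about 28% in these data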
A3A deaminase: APOBEC3A ssDNA deaminase inhibitors, primary screen, selectivity assay for APOBEC3G inhibitor project, biochemical, FAM/TAMRA oligo cleavage fluorescence; DNA dC->dU-editing enzyme APOBEC-3A (Homo sapiens), P31941; 0.41% of 330,000 active; AID 493011, 2011; inhibition, % at 20 µM; recombinant A3A, FAM/TAMRA ssDNA deamination fluorescence;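 active means at least 40% inhibition at 20 µM here, with at most 30% in a related deaminase screen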
ALR inh: inhibitors of human ALR sulfhydryl oxidase, primary screen, biochemical, H2O2 detection, HRP-luminol luminescence, single point. FAD-linked sulfhydryl oxidase ALR (Homo sapiens), P55789. purified ALR, DTT oxidation. inhibition, % (no concentration beside the values). 3.8% of 290,000 active;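 active means mean replicate inhibition above about 79%, with every replicate also reaching it, limit read from the data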
Target sequence (P55789 whole entry, looked up): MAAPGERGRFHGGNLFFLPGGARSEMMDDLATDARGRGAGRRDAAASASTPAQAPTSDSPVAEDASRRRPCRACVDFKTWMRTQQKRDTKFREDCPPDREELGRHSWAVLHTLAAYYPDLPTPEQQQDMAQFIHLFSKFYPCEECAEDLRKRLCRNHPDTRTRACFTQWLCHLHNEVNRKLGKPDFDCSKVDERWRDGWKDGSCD
Numbers stand for hits; i = inactive; nt = no result given; ! = repeats disagree. Shown are actives, neighbours in structure and some others; about 5.2% of the full set was active somewhere.

SMILES	CR mimetic SO	A3G deaminase	NRP1-CendR mod	PfM18AAP inh	A3A deaminase	ALR inh
Cc1ccc2occ(C3NC(C(=O)O)CS3)c(=O)c2c1 (stereo not drawn)	i	i	i	31	i	98
CCOc1ccc(/C=C/C(=O)c2c(O)cc(C)oc2=O)cc1	i	i	i	i	i	95
O=C(Nc1nnc(S(=O)(=O)N2CCOCC2)s1)c1ccc(Cl)cc1	i	i	i	i	i	i
COc1ccccc1C(=O)NCC(c1ccco1)N1CCc2ccccc21 (stereo not drawn)	i	i	i	nt	i	nt
CC1(C)CC(=O)C2=C(C1)Nc1ccccc1NC2c1ccc(F)c(F)c1 (stereo not drawn)	i	i	i	i	i	99
COc1cc(/C=N/Nc2cccc(C)c2)cc(Br)c1O	nt	nt	i	i	nt	nt
N#Cc1ccccc1NC(=S)NC(=O)c1cccs1	i	i	i	i	i	98
COc1ccc(C(=O)c2c[nH]cc2-c2ccccc2)cc1	i	i	i	i	i	i
Cc1cc(Br)cc(C)c1OCCCCN(C)C	i	i	i	i	i	93
Cc1ccc(CNC(=O)CCc2nnc(Cc3ccc(-c4ccccc4)cc3)o2)o1	i	i	i	i	i	97
CN(C)CCCn1c2c(c(SCC(=O)Nc3nccs3)nc1=O)CCC2	i	i	i	nt	i	99
O=C(Nc1ccccc1)NC1CCN(Cc2ccccc2)CC1	i	i	i	i	i	i
CCCc1nnc(NC(=O)CCC(=O)N2CCN(C3CCCC3)CC2)s1	i	i	i	i	i	i
CC(C)Cn1c(NCCO)nc2ccccc21	i	i	i	i	i	i
Oc1c(C(c2ccco2)N2CCN(C(c3ccccc3)c3ccccc3)CC2)sc2ncnn12 (stereo not drawn)	i	i	i	i	i	nt
COC(=O)c1ccc2nc(C)cc(Nc3ccc(N(C)C)cc3)c2c1	i	i	i	i	i	99.3
COc1ccc(C(=O)/C=C2/C(=O)Nc3ccccc32)cc1OC	i	i	39	i	i	nt
COc1c(C)cccc1C(=O)Nc1ccc(CN2CCCCC2)cc1	i	i	i	i	i	94
Cc1nn2c(-c3cccc(NC(=O)CSc4nc5ccccc5o4)c3)nnc2c2ccccc12	i	i	i	i	i	99
O=C(O)CSc1c2c(nc3cc(C(=O)Nc4cccc(C(F)(F)F)c4)ccc13)CCC2	i	i	i	i	i	95.8
COc1cc(NC(=O)Nc2nc(C(N)C3CCCCC3)cs2)cc(OC)c1OC (stereo not drawn)	nt	nt	i	nt	nt	nt
COC(=O)[C@]1(CC(C)C)N[C@H](c2ccc(SC3CCCCC3)c(OC)c2)[C@@H]2C(=O)N(C)C(=O)[C@@H]21	nt	i	i	nt	i	i
Cn1c(SCC(=O)c2cc(Cl)c(Cl)s2)nnc1-c1ccco1	i	i	i	i	i	97.7
O=C(CN1CCOCC1)NCCNC(=O)CN1CCOCC1	i	i	i	i	i	i
Cc1cc2cc(CNC(=O)C3CCCC3)ccc2n1C	i	i	i	nt	i	96.6
SMILES	CR mimetic SO	A3G deaminase	NRP1-CendR mod	PfM18AAP inh	A3A deaminase	ALR inh
CCOC(=O)C1C(C(=O)OCC)C(C)(C)C1N(C)C (stereo not drawn)	nt	nt	i	nt	nt	nt
CC(=O)Cn1cnc2scc(-c3ccc(C)c(C)c3)c2c1=O	i	i	i	i	i	i
CCN1CCS/C1=C/C=C/C1=[N+](CC)CCS1	i	nt	i	i	nt	97
CC1(C)CC2CC(C)(CN2c2ncnc3ccccc23)C1 (stereo not drawn)	i	i	i	i	i	i
COc1cccc(/C=C/c2[nH]c(=O)[nH]c(=O)c2[N+](=O)[O-])c1O	i	i	i	i	i	97.9
COc1ccc(C2c3[nH]c4ccccc4c3C[C@H]3C(=O)N(c4ccccc4C(=O)N4CCC[C@@H]4C(=O)O)C(=O)N23)cc1 (stereo partly drawn)	i	i	i	nt	i	nt
O=C(CSc1nc2ccccc2[nH]1)Nc1ccc(N2CCOCC2)cc1	i	i	i	i	i	98.7
CC(=O)NC1=NC(=O)/C(=C/c2cc(C)n(-c3ccc(NC(C)=O)cc3)c2C)S1	i	i	i	i	i	nt
COc1ccccc1C(=O)Nc1ccc(N2CCCCC2)cc1	i	i	i	i	i	83
COc1ccccc1C(=O)Nc1ccccc1SC(=O)c1ccccc1OC	i	i	i	31	i	i
CC(=O)OCc1nc2ccccc2s1	i	i	i	i	i	i
Cc1ccn2c(C=O)c(-c3ccc(F)cc3)c(C=O)c2c1	i	i	i	i	i	nt
COc1ccc(N2C(=O)CC(N3CCC(O)(c4ccc(Cl)cc4)CC3)C2=O)cc1 (stereo not drawn)	i	i	i	i	i	i
COC(=O)c1ccccc1NC(=O)Cn1cnc2c(cnn2-c2ccc(C)c(C)c2)c1=O	i	i	nt	i	i	i
O=S(=O)(c1ccc(Cl)nc1)N1CCC(Cc2ccccc2)CC1	i	i	i	nt	i	99.1
COc1cc(/C=C2/C(=N)N3N=C(C)SC3=NC2=O)ccc1OS(=O)(=O)c1ccc(C)cc1	i	i	i	i	i	i
CCc1ccccc1NC(=O)COC(=O)c1c(C)nsc1NC	i	i	i	nt	i	i
CCOc1ccccc1NC(=O)CSc1nc(=O)n(Cc2ccccn2)c2c1CCC2	i	i	i	nt	i	nt
Cc1ccc(NC(=O)CSc2ccc(-c3ccc(-n4cccn4)cc3)nn2)c(C)c1	i	i	i	nt	i	i
CCCN(C(=O)CSc1n[nH]c(-c2ccc(OC)cc2)n1)c1c(N)n(Cc2ccccc2)c(=O)[nH]c1=O	i	i	i	nt	i	86
Cc1cc(-c2ccc(F)cc2)nc2cc(C(N)=O)nn12	i	i	26	i	i	i
CCOc1ccc(C2=C/C(=C/c3cccnc3)C(=O)O2)cc1	i	i	i	i	i	i
COc1ccc(/C=N/Nc2ccccn2)c(OC)c1OC	i	i	i	i	i	99
COc1cc(NCCCCCCN)c2ncccc2c1OC	nt	nt	31.0	nt	nt	nt
COc1ccc(NC(=S)N(Cc2ccc(Cl)cc2)Cc2ccc(C(=O)O)cc2)cc1Cl	i	i	i	i	i	96
Cc1csc(=Nc2cccnc2)n1CC1CCCCC1	i	i	i	i	i	98.6
COc1cc(C2OCC3C(c4ccc(OC5OC(CO)C(O)C(O)C5O)c(OC)c4)OCC23)ccc1O (stereo not drawn)	i	i	i	41	i	95
CC(Oc1ccc(Cl)cc1)C(=O)N(C)CC(=O)Nc1ccc(N2CCOCC2)cc1 (stereo not drawn)	i	i	i	i	i	93
COc1ccc(OC)c(S(=O)(=O)NCC(c2ccco2)N2CCc3ccccc32)c1 (stereo not drawn)	i	i	i	nt	i	i
CC(C)C[C@H]1COCCS(=O)(=O)N1Cc1ccccc1F	i	i	25.3	nt	i	i
